Binding signal data for one sequence are collected here from paper PMC7862700, “An all-to-all approach to the identification of sequence-specific readers for epigenetic DNA modifications on cytosine”.

Holding throughout (experiment): DAPPL (digital affinity profiling via proximity ligation, sequencing); 10 mM Tris-HCl pH 7.5, 50 mM NaCl, 1 mM DTT, 4% glycerol, room temperature, 30 min; GST-TFs on glutathione beads, 16-mer random dsDNA library, 0.1% formaldehyde crosslink after washing; high values mean tight binding
One assay concerns the target T1, FEV (Homo sapiens, UniProt Q99581 1-238).
T1 sequence: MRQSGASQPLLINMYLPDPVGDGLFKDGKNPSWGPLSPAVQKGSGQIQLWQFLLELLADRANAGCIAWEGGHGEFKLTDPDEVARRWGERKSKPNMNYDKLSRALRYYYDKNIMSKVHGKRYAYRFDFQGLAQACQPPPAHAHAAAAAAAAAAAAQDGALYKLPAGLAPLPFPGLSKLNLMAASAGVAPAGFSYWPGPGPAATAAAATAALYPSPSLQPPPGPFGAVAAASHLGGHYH
The settings on record: protein: recombinant; tags: N-terminal GST; dsDNA, one strand shown. An outline of the steps: (§1)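 Binding signal is each hexamer's read frequency for a factor divided by its frequency in the tag-only sample. The factors were GST-fused human transcription factors from yeast, captured on glutathione beads, DNA-barcoded and pooled with that sample. Pools were incubated with 200 nmole of a random double-stranded 16-mer DNA library in Tris/NaCl/DTT/glycerol buffer at room temperature for 30 min, then washed, crosslinked with 0.1% formaldehyde, proximity-ligated with BsaI/T4 ligase (1 h, 37 °C), PCR-amplified and sequenced on an Illumina NextSeq500.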

Another assay deals with ETV5 (Homo sapiens, UniProt P41161 1-510). The settings on record: protein: recombinant; tags: N-terminal GST; dsDNA, one strand shown. An outline of the steps: as §1
ETV5, sequence (P41161 whole entry): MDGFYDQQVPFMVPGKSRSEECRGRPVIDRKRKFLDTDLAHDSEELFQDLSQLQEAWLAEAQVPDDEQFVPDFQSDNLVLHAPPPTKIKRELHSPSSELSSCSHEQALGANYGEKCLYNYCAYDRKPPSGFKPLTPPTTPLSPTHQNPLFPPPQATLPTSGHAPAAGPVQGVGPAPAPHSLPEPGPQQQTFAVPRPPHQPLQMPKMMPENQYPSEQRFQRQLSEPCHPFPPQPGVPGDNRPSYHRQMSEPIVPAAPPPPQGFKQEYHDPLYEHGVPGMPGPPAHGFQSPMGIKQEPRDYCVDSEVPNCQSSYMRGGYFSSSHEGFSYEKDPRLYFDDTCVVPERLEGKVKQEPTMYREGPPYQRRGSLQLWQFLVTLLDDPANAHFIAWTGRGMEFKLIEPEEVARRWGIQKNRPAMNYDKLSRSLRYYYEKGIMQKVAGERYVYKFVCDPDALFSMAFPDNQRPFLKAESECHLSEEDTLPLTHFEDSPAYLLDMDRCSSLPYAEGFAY
In a further assay the target is HSF1 (Homo sapiens, UniProt Q00613 1-529). The conditions noted are these: protein: recombinant; tags: N-terminal GST; chain copies: 3; dsDNA, one strand shown. An outline of the steps:
as §1

The next assay concerns the target T2, SPIC (Homo sapiens, UniProt Q8N5J4 1-248).
T2 sequence: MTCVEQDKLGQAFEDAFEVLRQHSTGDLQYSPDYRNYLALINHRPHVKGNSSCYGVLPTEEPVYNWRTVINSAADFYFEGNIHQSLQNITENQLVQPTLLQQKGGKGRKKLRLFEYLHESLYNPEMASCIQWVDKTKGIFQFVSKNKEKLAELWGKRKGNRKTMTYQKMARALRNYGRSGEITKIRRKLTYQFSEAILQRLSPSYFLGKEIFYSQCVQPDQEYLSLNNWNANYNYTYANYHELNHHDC
The conditions noted are these: protein: recombinant; tags: N-terminal GST; dsDNA, one strand shown. An outline of the steps: as §1

A further assay deals with ELF4 (Homo sapiens, UniProt Q99607 1-663). The settings on record: protein: recombinant; tags: N-terminal GST; dsDNA, one strand shown. An outline of the steps:
as §1

The next assay addresses T3, ELK4 (Homo sapiens, UniProt P28324-2 1-405).
T3 sequence: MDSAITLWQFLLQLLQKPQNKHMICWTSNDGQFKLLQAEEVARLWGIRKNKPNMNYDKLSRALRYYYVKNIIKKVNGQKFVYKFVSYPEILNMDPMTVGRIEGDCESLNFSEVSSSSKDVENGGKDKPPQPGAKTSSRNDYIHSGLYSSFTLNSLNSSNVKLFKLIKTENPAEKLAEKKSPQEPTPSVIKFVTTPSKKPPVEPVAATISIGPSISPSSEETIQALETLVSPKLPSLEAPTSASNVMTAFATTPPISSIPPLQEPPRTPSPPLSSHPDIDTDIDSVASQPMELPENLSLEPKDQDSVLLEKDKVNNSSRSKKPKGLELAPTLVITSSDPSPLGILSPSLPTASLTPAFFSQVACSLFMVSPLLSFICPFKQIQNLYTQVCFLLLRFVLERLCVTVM
The conditions noted are these: protein: recombinant; tags: N-terminal GST; dsDNA, one strand shown. An outline of the steps: as §1

The target of the next assay is T4, ETV2 (Homo sapiens, UniProt O00321 1-342).
T4 sequence: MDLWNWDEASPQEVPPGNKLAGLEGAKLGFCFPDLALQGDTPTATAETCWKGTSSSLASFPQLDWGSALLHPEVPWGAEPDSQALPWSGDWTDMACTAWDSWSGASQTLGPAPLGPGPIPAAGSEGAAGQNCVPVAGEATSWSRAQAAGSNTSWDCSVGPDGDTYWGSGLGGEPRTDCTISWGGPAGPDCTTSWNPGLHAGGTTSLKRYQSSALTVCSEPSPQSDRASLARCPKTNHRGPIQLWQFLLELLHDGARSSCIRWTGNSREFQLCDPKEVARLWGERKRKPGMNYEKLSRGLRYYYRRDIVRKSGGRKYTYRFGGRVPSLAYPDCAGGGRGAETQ
The settings on record: protein: recombinant; tags: N-terminal GST; dsDNA, one strand shown. An outline of the steps:
as §1

In the next assay the target is T5, ELF3 (Homo sapiens, UniProt P78545 1-371).
T5 sequence: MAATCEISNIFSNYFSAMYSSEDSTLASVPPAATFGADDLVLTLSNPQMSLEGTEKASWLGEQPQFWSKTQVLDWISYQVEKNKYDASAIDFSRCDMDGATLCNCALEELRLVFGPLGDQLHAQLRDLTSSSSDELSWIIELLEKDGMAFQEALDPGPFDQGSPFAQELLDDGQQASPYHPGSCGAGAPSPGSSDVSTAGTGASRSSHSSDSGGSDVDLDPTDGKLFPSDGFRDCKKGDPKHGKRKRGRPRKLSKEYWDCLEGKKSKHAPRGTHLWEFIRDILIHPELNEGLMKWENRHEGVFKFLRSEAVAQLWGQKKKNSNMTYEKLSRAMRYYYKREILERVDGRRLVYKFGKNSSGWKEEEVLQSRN
The settings on record: protein: recombinant; tags: N-terminal GST; dsDNA, one strand shown. An outline of the steps: as §1

The next assay addresses CRX (Homo sapiens, UniProt O43186 1-299). The settings on record: protein: recombinant; tags: N-terminal GST; dsDNA, one strand shown. An outline of the steps: as §1
The next assay addresses ETV1 (Homo sapiens, UniProt P50549 1-477). The settings on record: protein: recombinant; tags: N-terminal GST; dsDNA, one strand shown. An outline of the steps:
as §1

Another assay deals with T6, ERF (Homo sapiens, UniProt P50548 1-548).
T6 sequence: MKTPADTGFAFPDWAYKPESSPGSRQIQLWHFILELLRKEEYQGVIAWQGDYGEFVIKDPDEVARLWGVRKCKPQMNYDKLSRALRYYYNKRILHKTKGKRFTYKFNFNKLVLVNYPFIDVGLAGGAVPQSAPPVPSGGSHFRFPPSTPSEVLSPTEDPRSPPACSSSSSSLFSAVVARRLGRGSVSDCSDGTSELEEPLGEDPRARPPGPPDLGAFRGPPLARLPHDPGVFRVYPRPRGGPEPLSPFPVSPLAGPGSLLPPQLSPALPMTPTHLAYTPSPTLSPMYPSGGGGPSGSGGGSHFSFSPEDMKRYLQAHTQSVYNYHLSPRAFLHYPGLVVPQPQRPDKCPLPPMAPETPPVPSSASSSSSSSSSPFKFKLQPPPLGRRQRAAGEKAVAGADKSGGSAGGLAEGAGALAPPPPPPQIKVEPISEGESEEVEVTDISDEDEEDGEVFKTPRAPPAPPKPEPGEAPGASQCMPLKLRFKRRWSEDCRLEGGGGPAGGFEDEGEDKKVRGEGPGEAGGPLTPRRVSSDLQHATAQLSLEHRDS
The conditions noted are these: protein: recombinant; tags: N-terminal GST; dsDNA, one strand shown. An outline of the steps:
as §1

In another assay the target is T7, ETV3L (Homo sapiens, UniProt Q6ZN32 1-361).
T7 sequence: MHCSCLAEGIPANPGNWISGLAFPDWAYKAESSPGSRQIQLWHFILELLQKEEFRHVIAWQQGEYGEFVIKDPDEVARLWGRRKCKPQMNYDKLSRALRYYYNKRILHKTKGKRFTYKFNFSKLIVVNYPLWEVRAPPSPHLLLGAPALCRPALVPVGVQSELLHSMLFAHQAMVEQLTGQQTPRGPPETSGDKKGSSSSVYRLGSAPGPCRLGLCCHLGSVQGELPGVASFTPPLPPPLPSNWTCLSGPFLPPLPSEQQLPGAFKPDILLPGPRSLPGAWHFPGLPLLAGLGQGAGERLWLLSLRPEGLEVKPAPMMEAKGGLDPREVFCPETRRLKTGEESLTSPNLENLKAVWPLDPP
The conditions noted are these: protein: recombinant; tags: N-terminal GST; dsDNA, one strand shown. An outline of the steps:
as §1

In a further assay the target is T8, ETS2 (Homo sapiens, UniProt P15036 1-469).
T8 sequence: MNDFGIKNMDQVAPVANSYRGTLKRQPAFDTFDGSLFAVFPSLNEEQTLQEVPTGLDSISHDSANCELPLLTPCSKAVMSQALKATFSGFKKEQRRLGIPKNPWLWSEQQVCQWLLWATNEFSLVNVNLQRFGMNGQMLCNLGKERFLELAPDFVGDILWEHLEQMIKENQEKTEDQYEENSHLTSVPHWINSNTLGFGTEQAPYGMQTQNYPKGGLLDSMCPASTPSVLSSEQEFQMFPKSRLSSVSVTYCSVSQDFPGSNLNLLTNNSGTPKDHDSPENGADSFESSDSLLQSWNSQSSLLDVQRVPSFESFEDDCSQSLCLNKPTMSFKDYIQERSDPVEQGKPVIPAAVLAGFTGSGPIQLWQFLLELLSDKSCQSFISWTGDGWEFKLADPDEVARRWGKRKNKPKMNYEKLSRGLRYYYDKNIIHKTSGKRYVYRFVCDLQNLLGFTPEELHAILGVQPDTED
The conditions noted are these: protein: recombinant; tags: N-terminal GST; dsDNA, one strand shown. An outline of the steps: as §1

A further assay concerns the target T9, SPDEF (Homo sapiens, UniProt O95238 1-335).
T9 sequence: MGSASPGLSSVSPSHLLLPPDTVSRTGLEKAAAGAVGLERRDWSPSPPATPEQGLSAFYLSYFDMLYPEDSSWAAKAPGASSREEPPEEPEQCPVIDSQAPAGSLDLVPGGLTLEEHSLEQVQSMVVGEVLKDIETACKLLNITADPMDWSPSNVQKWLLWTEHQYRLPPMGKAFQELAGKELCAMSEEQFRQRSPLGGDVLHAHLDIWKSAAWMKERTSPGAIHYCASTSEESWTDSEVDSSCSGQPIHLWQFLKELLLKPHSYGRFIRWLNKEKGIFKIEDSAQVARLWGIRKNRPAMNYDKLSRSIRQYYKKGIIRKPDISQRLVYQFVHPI
The conditions noted are these: protein: recombinant; tags: N-terminal GST; dsDNA, one strand shown. An outline of the steps: as §1

The next assay addresses T10, ETV7 (Homo sapiens, UniProt Q9Y603 1-341).
T10 sequence: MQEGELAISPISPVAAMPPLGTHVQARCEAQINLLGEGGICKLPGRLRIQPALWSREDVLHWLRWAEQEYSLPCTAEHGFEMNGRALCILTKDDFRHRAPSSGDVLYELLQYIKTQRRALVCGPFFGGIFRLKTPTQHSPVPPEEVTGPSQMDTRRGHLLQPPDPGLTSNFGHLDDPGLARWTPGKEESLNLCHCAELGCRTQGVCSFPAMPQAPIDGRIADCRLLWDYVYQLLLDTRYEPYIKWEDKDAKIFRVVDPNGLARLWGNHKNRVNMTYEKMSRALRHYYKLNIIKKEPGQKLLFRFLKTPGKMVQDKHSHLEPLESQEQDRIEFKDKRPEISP
The settings on record: protein: recombinant; tags: N-terminal GST; dsDNA, one strand shown. An outline of the steps: as §1

The next assay addresses T11, ELF5 (Homo sapiens, UniProt Q9UKW6-2 1-255).
T11 sequence: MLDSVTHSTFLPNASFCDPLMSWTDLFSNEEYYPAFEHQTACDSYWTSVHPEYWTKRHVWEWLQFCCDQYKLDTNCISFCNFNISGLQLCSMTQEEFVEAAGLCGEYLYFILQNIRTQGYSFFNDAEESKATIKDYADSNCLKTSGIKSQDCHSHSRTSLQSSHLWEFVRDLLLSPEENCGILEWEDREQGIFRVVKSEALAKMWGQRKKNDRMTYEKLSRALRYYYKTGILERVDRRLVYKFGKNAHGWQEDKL
The conditions noted are these: protein: recombinant; tags: N-terminal GST; dsDNA, one strand shown. An outline of the steps: as §1

Another assay addresses T12, ETV3 (Homo sapiens, UniProt P41162-2 1-143).
T12 sequence: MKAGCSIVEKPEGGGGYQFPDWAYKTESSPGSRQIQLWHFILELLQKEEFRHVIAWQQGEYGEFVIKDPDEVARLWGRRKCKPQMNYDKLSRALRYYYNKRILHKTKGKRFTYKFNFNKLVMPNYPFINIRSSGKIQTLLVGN
The conditions noted are these: protein: recombinant; tags: N-terminal GST; dsDNA, one strand shown. An outline of the steps: as §1

The next assay concerns the target ETV6 (Homo sapiens, UniProt P41212 1-452). The conditions noted are these: protein: recombinant; tags: N-terminal GST; dsDNA, one strand shown. An outline of the steps: as §1

ETV1, sequence (P50549 whole entry): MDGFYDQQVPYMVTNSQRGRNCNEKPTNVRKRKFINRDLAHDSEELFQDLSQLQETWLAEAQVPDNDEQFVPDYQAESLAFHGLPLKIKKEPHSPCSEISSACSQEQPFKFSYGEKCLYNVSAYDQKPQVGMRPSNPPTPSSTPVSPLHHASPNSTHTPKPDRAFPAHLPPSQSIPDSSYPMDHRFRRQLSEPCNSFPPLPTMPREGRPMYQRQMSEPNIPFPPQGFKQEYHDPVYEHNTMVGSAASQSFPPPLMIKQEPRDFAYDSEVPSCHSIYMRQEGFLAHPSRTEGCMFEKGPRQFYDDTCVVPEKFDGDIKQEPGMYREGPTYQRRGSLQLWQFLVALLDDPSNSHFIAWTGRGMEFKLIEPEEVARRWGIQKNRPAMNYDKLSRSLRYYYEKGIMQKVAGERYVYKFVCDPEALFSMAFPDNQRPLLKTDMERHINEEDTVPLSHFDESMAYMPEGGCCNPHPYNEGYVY
HSF1, sequence (Q00613 whole entry): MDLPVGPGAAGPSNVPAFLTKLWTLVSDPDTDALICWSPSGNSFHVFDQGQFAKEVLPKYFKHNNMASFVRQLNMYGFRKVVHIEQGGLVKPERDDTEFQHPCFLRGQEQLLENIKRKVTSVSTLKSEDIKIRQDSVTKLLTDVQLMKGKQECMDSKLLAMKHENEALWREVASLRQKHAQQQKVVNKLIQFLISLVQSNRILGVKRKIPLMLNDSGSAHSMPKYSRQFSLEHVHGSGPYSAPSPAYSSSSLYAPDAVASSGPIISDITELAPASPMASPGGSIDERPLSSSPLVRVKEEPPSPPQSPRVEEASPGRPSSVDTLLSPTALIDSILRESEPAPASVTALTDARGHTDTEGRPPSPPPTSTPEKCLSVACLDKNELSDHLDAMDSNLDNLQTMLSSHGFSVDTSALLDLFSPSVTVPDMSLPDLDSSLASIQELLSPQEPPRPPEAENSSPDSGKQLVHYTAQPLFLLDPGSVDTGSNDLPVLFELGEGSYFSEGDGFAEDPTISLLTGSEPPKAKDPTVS
ETV6, sequence (P41212 whole entry): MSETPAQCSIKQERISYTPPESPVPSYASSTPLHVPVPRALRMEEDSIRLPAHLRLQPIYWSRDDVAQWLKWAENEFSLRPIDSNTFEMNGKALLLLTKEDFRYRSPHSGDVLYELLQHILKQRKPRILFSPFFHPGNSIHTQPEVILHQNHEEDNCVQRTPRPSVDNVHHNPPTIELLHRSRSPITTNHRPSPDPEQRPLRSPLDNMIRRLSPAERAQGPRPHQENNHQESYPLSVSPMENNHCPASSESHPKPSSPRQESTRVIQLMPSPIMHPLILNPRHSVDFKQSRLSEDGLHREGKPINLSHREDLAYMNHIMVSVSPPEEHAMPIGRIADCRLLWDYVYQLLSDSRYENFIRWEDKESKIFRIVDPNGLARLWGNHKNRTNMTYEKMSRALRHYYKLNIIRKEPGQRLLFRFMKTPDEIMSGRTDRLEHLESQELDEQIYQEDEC
ELF4, sequence (Q99607 whole entry): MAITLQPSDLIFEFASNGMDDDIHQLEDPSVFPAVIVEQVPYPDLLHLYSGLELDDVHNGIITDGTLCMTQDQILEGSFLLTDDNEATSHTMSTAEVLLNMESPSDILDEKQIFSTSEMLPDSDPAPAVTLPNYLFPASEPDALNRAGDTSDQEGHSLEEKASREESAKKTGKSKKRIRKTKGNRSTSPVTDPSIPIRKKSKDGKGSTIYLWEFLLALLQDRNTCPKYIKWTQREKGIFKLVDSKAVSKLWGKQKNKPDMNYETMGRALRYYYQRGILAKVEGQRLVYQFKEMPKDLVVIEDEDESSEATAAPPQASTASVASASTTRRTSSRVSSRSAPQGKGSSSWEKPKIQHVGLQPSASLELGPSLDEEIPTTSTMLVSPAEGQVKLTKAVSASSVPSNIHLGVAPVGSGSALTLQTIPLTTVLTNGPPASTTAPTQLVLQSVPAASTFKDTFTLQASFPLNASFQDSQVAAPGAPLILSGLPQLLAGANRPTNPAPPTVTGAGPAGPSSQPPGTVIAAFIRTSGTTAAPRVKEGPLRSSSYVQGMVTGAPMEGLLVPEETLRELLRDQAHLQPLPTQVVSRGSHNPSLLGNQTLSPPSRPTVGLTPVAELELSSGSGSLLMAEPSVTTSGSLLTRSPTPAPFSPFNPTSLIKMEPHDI
CRX, sequence (O43186 whole entry): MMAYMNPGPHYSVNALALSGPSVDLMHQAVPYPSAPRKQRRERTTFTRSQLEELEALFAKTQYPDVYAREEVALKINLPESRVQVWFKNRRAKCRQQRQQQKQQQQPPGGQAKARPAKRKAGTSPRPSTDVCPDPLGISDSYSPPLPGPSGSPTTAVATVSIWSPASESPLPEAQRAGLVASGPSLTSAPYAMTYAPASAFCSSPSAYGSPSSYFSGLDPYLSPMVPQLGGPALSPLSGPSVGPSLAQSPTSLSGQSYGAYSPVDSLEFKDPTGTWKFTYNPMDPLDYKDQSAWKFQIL

Turning to CATCTT, the binding signal with FEV was 1.16 fold enrichment (6-mer frequency, TF over GST control); with ETV5 it was 1.21 fold enrichment (6-mer frequency, TF over GST control); in the assay with HSF1, 1.17 fold enrichment (6-mer frequency, TF over GST control); with SPIC, 1.11 fold enrichment (6-mer frequency, TF over GST control); with ELF4, 1.12 fold enrichment (6-mer frequency, TF over GST control); with ELK4, 1.31 fold enrichment (6-mer frequency, TF over GST control). The binding signal is 1.29 fold enrichment (6-mer frequency, TF over GST control) with ETV2; 1.23 fold enrichment (6-mer frequency, TF over GST control) with ELF3; 1.33 fold enrichment (6-mer frequency, TF over GST control) with CRX; 1.24 fold enrichment (6-mer frequency, TF over GST control) with ETV1; 1.26 fold enrichment (6-mer frequency, TF over GST control) with ERF; 1.28 fold enrichment (6-mer frequency, TF over GST control) in the assay with ETV3L. Further, the binding signal with ETS2 was 1.23 fold enrichment (6-mer frequency, TF over GST control); with SPDEF it was 1.03 fold enrichment (6-mer frequency, TF over GST control); in the assay with ETV7 it was 1.25 fold enrichment (6-mer frequency, TF over GST control); with ELF5, 1.17 fold enrichment (6-mer frequency, TF over GST control); in the assay with ETV3 it was 1.18 fold enrichment (6-mer frequency, TF over GST control); with ETV6, 1.25 fold enrichment (6-mer frequency, TF over GST control).
